Common to all, as to format: functional
Test [1] deals with Solute carrier family 2, facilitated glucose transporter member 1 (Homo sapiens) (UniProt P11166). Kind of test: ST_JUDE_LEISH: Cytotoxicity at 2uM final concentration against transgenic Leishmania Mexicana promastigotes LmGLUT1 that are glucose transport deficient and complemented with the human glucose transporter GLUT1. Activity is measured by DNA content using SYBR green in vitro.

Test [2] addresses Hexose transporter 1 (Plasmodium falciparum) (UniProt O97467). Briefly: ST_JUDE_LEISH: Cytotoxicity at 2uM final concentration against transgenic Leishmania Mexicana promastigotes LmPfHT that are glucose transport deficient and complemented with the Plasmodium falciparum hexose transporter. Activity is measured by DNA content using SYBR green in vitro.
In test [3] the target is Glucose transporter (Leishmania mexicana) (UniProt O61059). Kind of test: ST_JUDE_LEISH: Cytotoxicity at 2uM final concentration against transgenic Leishmania Mexicana promastigotes LmGT2 that are glucose transport deficient and complemented with the L. Mexicana glucose transporter 2. Activity is measured by DNA content using SYBR green in vitro.

This note sets out measurements from ChEMBL document CHEMBL3433997, “St. Jude Leishmania screening dataset” (2016).

One may read the inhibition as the drop in the measured response relative to a control, in per cent.

Chain of Solute carrier family 2, facilitated glucose transporter member 1 (Homo sapiens) (P11166 whole entry): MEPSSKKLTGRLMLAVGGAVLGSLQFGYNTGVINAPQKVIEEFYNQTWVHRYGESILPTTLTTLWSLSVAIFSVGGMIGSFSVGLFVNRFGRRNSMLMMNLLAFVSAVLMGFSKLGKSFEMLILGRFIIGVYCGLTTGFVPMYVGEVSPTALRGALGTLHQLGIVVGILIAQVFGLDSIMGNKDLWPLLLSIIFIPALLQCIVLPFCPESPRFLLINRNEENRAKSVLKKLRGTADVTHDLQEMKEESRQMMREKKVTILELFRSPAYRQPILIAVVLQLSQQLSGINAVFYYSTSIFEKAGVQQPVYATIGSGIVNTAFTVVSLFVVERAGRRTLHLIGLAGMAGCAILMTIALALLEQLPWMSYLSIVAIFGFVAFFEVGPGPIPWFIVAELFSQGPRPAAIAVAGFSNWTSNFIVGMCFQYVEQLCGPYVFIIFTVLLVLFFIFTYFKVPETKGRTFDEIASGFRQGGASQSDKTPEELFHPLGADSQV

For the molecule `COc1cc(NC(=O)c2ccc3oc4ccccc4c3c2)ccc1OCCN1CCCCC1`, the inhibition is -0.45% in test [1], 1.28% in test [2] and 0.62% in test [3].
On to `CC(C)(O)CC(C)(C)c1cc(Cl)ccc1O`, for which the inhibition in test [1] turned out to be 6.46%; in test [2], 5.76%; in test [3], 4.82%.
For the molecule `CCCCCN1CCC(NS(=O)(=O)c2cccc(C(=O)Nc3cccc(C(F)(F)F)c3)c2)C1` (stereo unspecified), the figures for the inhibition in test [1], in test [2] and in test [3] were 1.68%, 1.1% and 4.07%, respectively.
As for `CCCSc1nc2c(c(=O)n1Cc1ccco1)C1(CCCCC1)Cc1ccccc1-2`, the inhibition in test [1] stood at 1.22%; in test [2] it was 1.9%; in test [3] it was 1.88%.
Turning to `O=C(Nc1cccnc1)c1ccc(-c2cc3ccncc3cc2OC2CCNCC2)s1`, the inhibition is 2.38% in test [1], 2.54% in test [2] and 2.16% in test [3].
`COc1cccc(CNC(=O)[C@@H]2CN(C(=O)c3ccccc3)CCN2)c1`: the inhibition in test [1] is -0.92%; in test [2], 0.03%; in test [3], 0.71%.
In the case of `CCCN1CCN(CCCNC(=O)c2cc3c(Cl)nc4ccc(C)cc4c3s2)CC1`, the inhibition in test [1] is -1.56%; in test [2] it was 1.08%; in test [3], -1.97%.
Take `COc1cc2c(cc1S(=O)(=O)c1ccc(OCc3ccc(Cl)cc3)cc1)CCN(Cc1ccc(NC(C)=O)s1)CC2`: the inhibition in test [1] is 4.82%; in test [2], 4.31%; in test [3], -0.61%.
With `CCn1cc(-c2nc(-c3cc(OC)cc(OC)c3)no2)c(=O)c2ccccc21`, the inhibition in test [1] was 12.3%; in test [2], 6.39%; in test [3], 2.79%.
For `CS(=O)(=O)N(c1cccc(F)c1)c1cc(C(=O)N[C@@H](Cc2ccccc2)[C@H](O)CNCc2cccc(C(F)(F)F)c2)cc(N2CCCC2=O)c1` the same measures were -2.34%, -1.22% and -0.57%.
As for `CC(C)(NCc1ccc(OC(F)(F)F)cc1)c1nc(-c2ccc(Cl)c(O)c2)c(-c2ccncc2)[nH]1`, the values for the inhibition in test [1], in test [2] and in test [3] were -0.58%, -0.36% and 1.94%, respectively.
In the same order, the values of `CCCn1c(Sc2ccc(C#N)c([N+](=O)[O-])c2)nnc1-c1cc(OC)cc(OC)c1` are 0.5%, 4.36% and 1.24%.
For `C=CCOC1OC(COC(c2ccccc2)(c2ccccc2)c2ccccc2)C(OC(C)=O)C(OC(C)=O)C1NC(C)=O` (stereo unspecified), the inhibition in test [1] is 1.33%; in test [2], 1.07%; in test [3], 0.34%.
`COc1cc(F)c2nccc([C@@H](O)CN3CCC(NCc4ccc5c(n4)NC(=O)CS5)CC3)c2c1`: the values for the inhibition in test [1], in test [2] and in test [3] were -0.92%, -1.04% and -1.38%, respectively.
For `COCCNCc1cccc(-c2ccc(CNC3CCN(Cc4ccccc4)CC3)cc2)c1` the same measures were 1.41%, 3.3% and 4.63%.
In the same order, the values of `CN(C)C(=O)n1cnc(S(=O)(=O)N(C)c2ccc(Cl)cc2)n1` are 5.67%, 6.99% and 4.38%.
On to `O=C(c1ccccc1)N1CCC[C@](CCCN2CCN(c3ccccc3O)CC2)(c2ccc(Cl)c(Cl)c2)C1`, for which the inhibition is 5.1% in test [1], 4.13% in test [2] and 5.99% in test [3].
`Cc1ccc(Oc2ccc(CNc3nc(Nc4cccc(F)c4)nc(Nc4cccc(F)c4)n3)cc2)cc1`: the results for the inhibition in test [1], in test [2] and in test [3] were 8.54%, 8.04% and 4.75%, respectively.
For `Cc1ccc(CN2CCN(c3cc4c(cc3Cl)CCN4C(=O)Cc3ccc(Cl)c(NC(=O)Nc4cccc(C#N)c4)c3)CC2)cc1` the same measures were -1.29%, -1.46% and -0.62%.
For `CCn1c(-c2nonc2N)nc2cnc(Oc3cccc(NC(=O)c4ccc(OCCN(C(C)C)C(C)C)cc4)c3)cc21`, the inhibition stood at 15.1% in test [1], 18.2% in test [2] and 5.45% in test [3].
In the same order, the values of `Nc1nc(N)c2c(n1)CCC(c1ccccc1)C2` (stereo unspecified) are 2.39%, 1.07% and 1.39%.
Turning to `Cc1ccnc(-n2c(C)cc(C=C3SC(=Nc4ccccc4)N(Cc4ccco4)C3=O)c2C)c1`, the figures for the inhibition in test [1], in test [2] and in test [3] were 2.02%, 2.85% and 4.69%, respectively.
For the molecule `O=C(CCNc1ccnc(NCC2CCCCC2)n1)Nc1ccccc1`, the inhibition in test [1] came to 7.25%; in test [2], 5.25%; in test [3], 3.46%.
For the molecule `Cc1n[nH]c(C)c1C1CCN(CC2CCC(NC(=O)/C=C/c3ccc(Cl)c(Cl)c3)CC2)CC1` (stereo unspecified), the inhibition in test [1] was found to be 4.43%; in test [2], 4.25%; in test [3], 5.93%.
For `O=C(CC(c1ccccc1)c1ccccc1O)N1CCOCC1` (stereo unspecified) the same measures were 0.4%, 1.12% and -0.06%.
In the case of `Cc1oc(-c2cccc(Oc3ccccc3)c2)nc1CN(Cc1cnn(C)c1)C(C)C`, the inhibition worked out at 1.56% in test [1], 1.15% in test [2] and 1.83% in test [3].
In the same order, the values of `O=C(NCC1CCN(Cc2ccc(F)cc2)C1)c1cc(-c2cccc(C(F)(F)F)c2)cs1` (stereo unspecified) are -0.31%, -1.16% and -6.61%.
